RmlCD inh mix = RmlC and RmlD coupled enzyme inhibitors, primary screen, biochemical, 384-well, compound mixtures, retest. inhibition, % at 5.5 µM. 110,000 compounds, 0.39% hits. RmlC/RmlD coupled enzyme inhibition, 384-well mixture HTS; in the data active means inhibition above about 30%, passing the limit was not always enough; inconclusive means no clear call, values can overlap the other calls
RT RNaseH block = HIV-1 RT RNase H inhibitors, primary screen, biochemical, fluorescence; RT-RNase H RNA/DNA duplex cleavage; inhibition, % at 10 µM; 65,000 compounds, 1.9% hits; in the data active means inhibition above about 50%
An asterisk follows results filed as active. This is one part of a sample in which hits are shown more often than they occur.

`CCCOc1ccc(N2C(=O)C3ON(c4ccccc4)C(c4ccc(O)c(OC)c4)C3C2=O)cc1` (stereo unspecified) gave RT RNaseH block 56*.
`COc1ccc(OC)c(C2CC(=O)N3CN(c4cccc(Cl)c4)CSC3=C2C#N)c1` (stereo unspecified) gave RmlCD inh mix -11 and RT RNaseH block -8.
C/C(=N\O)C(=O)C(CN1CCCCC1)CN1CCCCC1 was read as RmlCD inh mix -4 and RT RNaseH block 51*.
`O=C(NC1CCCCC1)C1CCCN1S(=O)(=O)c1cccc2nsnc12` (stereo unspecified) gave RmlCD inh mix 5 and RT RNaseH block -1.
For O=C(Nc1ccc2nc(-c3ccc(Br)o3)[nH]c2c1)c1ccco1 the results were RmlCD inh mix 7 and RT RNaseH block 55*.
For CCc1nnc(NC(=O)CSc2nc(-c3ccc(OC)cc3)ns2)s1 the results were RmlCD inh mix 8 and RT RNaseH block 30.
Screening COc1cc(OC)cc(C(=O)N[C@H](C(=O)Nc2ccccc2N2CCOCC2)C(C)C)c1 returned RmlCD inh mix -34.
For COc1ccc(Cc2nnc(NC(=O)Cc3cccs3)s2)cc1OC the results were RmlCD inh mix 0 and RT RNaseH block 80*.
`COc1ccc(Br)cc1C1CC(=O)N2CN(Cc3ccccc3)CSC2=C1C#N` (stereo unspecified) gave RmlCD inh mix -3 and RT RNaseH block 31.
`O=c1[nH]c(Cn2nnc(-c3ccccc3)n2)nc2scc(-c3ccccc3)c12` gave RmlCD inh mix -15 and RT RNaseH block 53*.
For CCn1c(SCC(=O)Nc2ccc3c(c2)OCCO3)nnc1-c1ccco1 the results were RmlCD inh mix -14 and RT RNaseH block -1.
`Cc1ccc(-c2nc3cc(N)ccc3o2)cc1` gave RT RNaseH block -10.
`COc1ccc(C(O)C(CN2CCOCC2)c2ccccc2)cc1F` (stereo unspecified) gave RmlCD inh mix 10 and RT RNaseH block -2.
For CCCn1nnnc1SCC(=O)N(C(C)C)C(C)C the results were RmlCD inh mix -15 and RT RNaseH block 65*.
For Cc1cc2cc(OCC(=O)O)ccc2n1C the results were RmlCD inh mix 2 and RT RNaseH block -13.
`CCCCn1c(SCC(=O)Nc2cccc(OC)c2)nc2ccc(N3CCOCC3)cc2c1=O` gave RmlCD inh mix 0 and RT RNaseH block 51*.
CCCS(=O)(=O)N1CCC(C(=O)NCCN2CCCC2)CC1 was read as RT RNaseH block -6.
Cc1ccn2cc(CCNC(=O)Cc3cccs3)nc2c1 was read as RmlCD inh mix 6.
Screening Cc1cc(=O)oc2cc(OC(C)C)ccc12 returned RmlCD inh mix 4 and RT RNaseH block -17.
`Clc1ccc2nc3ccccn3c2c1` gave RmlCD inh mix 39* and RT RNaseH block -26.
COc1cc(-c2nnc(SC/C=C/c3ccccc3)n2N)cc(OC)c1OC was read as RmlCD inh mix -2.
Screening CCn1nnc(NC(=O)c2cccnc2)n1 returned RmlCD inh mix -5 and RT RNaseH block 0.
For CCn1c(CCNC(=O)c2cccs2)nnc1SCC(=O)c1ccc(OC)cc1 the results were RmlCD inh mix -6 and RT RNaseH block 57*.
For CCCCCCN(C(=O)CCCCCN1C(=O)NC(c2ccc(-c3ccccc3)cc2)C(C(=O)OCc2ccccc2)=C1C)C(C(=O)NCCCC)c1ccc(-c2ccccc2)cc1 (stereo unspecified) the results were RmlCD inh mix 2.
CCOc1ccccc1C(=O)OCC(=O)Nc1ccc(N2CCCCC2)cc1 was read as RmlCD inh mix 4.
COc1cc(-c2nc3cnccn3c2Nc2ccc(C)cc2)ccc1O was read as RmlCD inh mix 0.
Screening O=C1CC(N2CCOCC2)C(=O)N1c1cccc(Cl)c1 (stereo unspecified) returned RmlCD inh mix -17 and RT RNaseH block 6.
Screening CN(C(=O)c1ccncc1)c1nnc(-c2cccnc2)s1 returned RT RNaseH block -7.
For COc1ccc(C2CC(=O)N3CN(c4ccc(C)c(Cl)c4)CSC3=C2C#N)cc1 (stereo unspecified) the results were RmlCD inh mix 4 and RT RNaseH block 21.
CCOC(=O)c1c(C)oc2c1c1c(c3ccccc32)OCN(Cc2ccccn2)C1 was read as RmlCD inh mix -11.
`COc1ccc(-n2nnnc2SCC(=O)N2CCOCC2)cc1` gave RmlCD inh mix -6 and RT RNaseH block -2.
`CNC(=O)CN1C(=O)NC2(CCc3ccccc32)C1=O` (stereo unspecified) gave RmlCD inh mix 8.
Cc1cccc(Oc2ncnc3oc(-c4ccccc4)cc23)c1C was read as RmlCD inh mix -15.
Screening O=c1nc2s/c(=C\c3ccco3)c(=O)n2nc1Cc1ccc(F)cc1 returned RmlCD inh mix -11 and RT RNaseH block 53*.
Screening CCCCCc1nnc(NC(=O)C2CCCO2)s1 (stereo unspecified) returned RmlCD inh mix 93 and RT RNaseH block 64*.
c1ccc(OCc2nnc3sc(-c4cccs4)nn23)cc1 was read as RmlCD inh mix 18 and RT RNaseH block -20.
For CC(=NCCCn1ccnc1)C1=C(O)c2ccccc2C1=O the results were RmlCD inh mix -11 and RT RNaseH block -7.
For COc1ccc(C(=O)CSc2nn3c(=O)c(C(C)(C)C)nnc3s2)cc1 the results were RmlCD inh mix -6 and RT RNaseH block -5.
`O=C(CSc1nnc(-c2ccc(Cl)cc2)o1)N1CCN(c2ccccc2)CC1` gave RT RNaseH block 50*.
`Cn1cccc1C1NC(=O)c2c(sc3c2CCC(C(C)(C)C)C3)N1` (stereo unspecified) gave RmlCD inh mix 72 and RT RNaseH block 60*.
For CCOc1ccc(C2C(C#N)=C(N)N3C(=C2C#N)Sc2ccccc23)cc1 (stereo unspecified) the results were RmlCD inh mix 2 and RT RNaseH block 72*.
Screening Cc1nc2c(sc3nc4c(cc32)COC(C)(C)C4)c(=O)n1Cc1ccccc1 returned RmlCD inh mix -1.
Screening COC(=O)c1cc2c(=O)n3ccccc3nc2n(C(C)C)c1=N returned RT RNaseH block -26.
For N#CC1=C2SCN(Cc3ccccc3)CN2C(=O)CC1c1ccccc1F (stereo unspecified) the results were RmlCD inh mix -3 and RT RNaseH block 61*.
Screening Cc1cc(OCC(=O)N(C)C)c2c(-c3ccccc3)cc(=O)oc2c1 returned RmlCD inh mix -8 and RT RNaseH block -16.
`CCOC(=O)C1=C(C)N=c2s/c(=C\c3ccncc3)c(=O)n2C1c1ccc2c(c1)OCO2` (stereo unspecified) gave RmlCD inh mix 2 and RT RNaseH block 20.
`Cc1ccc2nc3c(cc(C(=O)NCC4CCCO4)n3C)c(=O)n2c1` (stereo unspecified) gave RmlCD inh mix 103* and RT RNaseH block 2.
`O=C(/C=C/c1ccc(O)cc1)OCc1occc(=O)c1O[C@@H]1OC(CO)[C@@H](O)[C@H](O)[C@@H]1O` (stereo partly specified) gave RmlCD inh mix -75.
For Cc1ccc(-c2nnn(Cc3nc4ccccc4s3)n2)cc1 the results were RmlCD inh mix -13 and RT RNaseH block -12.
Screening Cc1ccc2cc3cc(C(=O)N4CCN(Cc5ccccc5)CC4)sc3nc2c1 returned RmlCD inh mix -10.
COCCCn1c(SCC(=O)NCc2ccccc2)nc2ccccc2c1=O was read as RmlCD inh mix -5.
Cc1nnc(SC2CC(=O)N(c3ccccc3)C2=O)s1 (stereo unspecified) was read as RmlCD inh mix -13.
Screening CCOC(=O)C(C)NC(=O)C(NC(=O)C1CCC(CC)CC1)C(C)C (stereo unspecified) returned RmlCD inh mix inactive and RT RNaseH block 1.

Screening results (PubChem)
